Source: PubChem
CHX counter = Cycloheximide Counterscreen for Small Molecule Inhibitors of Shiga Toxin; cell reporter, cycloheximide protein synthesis inhibition counterscreen; max response, %; 300,000 tested, 12% active; in the data active = max response mostly above about 13%, no sharp cut-off; inactive = mostly below about 14%; also: read at 38.3 µM for the half of the compounds with a filed dose
Shiga inhibitor = A qHTS for Small Molecule Inhibitors of Shiga Toxin | Vero cells, Shiga toxin protein synthesis inhibition reporter | inhibition, % at 38.7 µM | 290,000 tested, 9.2% active; in the data active = inhibition mostly above about 28%, no sharp cut-off; inactive = mostly below about 43%
Pf growth 96h = Primary qHTS for delayed death inhibitors of the malarial parasite plastid, 96 hour incubation; P. falciparum luciferase reporter growth, 96 h; Potency, µM (highest dose often 28.7 µM), hits mostly inhibitors; 320,000 tested, 6.9% active; AID 504834, 2011
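Parasite growth measured via integrated firefly luciferase reporter in P. falciparum. Infected erythrocytes at 2% hematocrit, 0.05% parasitemia final were treated 96 hours at 37 C under 5% CO2, and luminescence was read.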
Sm TGR block = qHTS Assay for the Inhibitors of Schistosoma Mansoni Peroxiredoxins | Potency, µM (doses to about 114 µM), usual class: inhibitors | 360,000 tested, 3% active | purified TGR, DTNB reduction, TNB absorbance 405 nm | Schistosoma mansoni thioredoxin glutathione reductase (TGR), Q962Y6; also: nearly all actives have a fitted effect of over 60% in size
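Kinetic colorimetric format: TGR-catalysed, NADPH-driven DTNB reduction monitored via TNB absorbance. Enzyme dispensed at 20 nM; compound exposure 15 min at room temperature before reaction start.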
Pf growth 48h = Primary qHTS for delayed death inhibitors of the malarial parasite plastid, 48 hour incubation; Potency, µM (top dose mostly 28.7 µM), most hits filed as inhibitors; P. falciparum luciferase growth in erythrocytes, 48 h; AID 504832, 2011; 310,000 tested, 5.9% active
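A one-generation exposure of luciferase-tagged malaria parasites in RPMI 1640/Albumax erythrocyte culture, 37 C and 5% CO2. Inhibition is inferred from decreased luminescence after adding detection reagent.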
NS1 function inh = qHTS Assay for Inhibitors of Influenza NS1 Protein Function; Potency, µM (titrated, usually from 46.1 µM); 270,000 tested, 0.4% active; AID 2326, 2010; calls by dose curve; also: actives are rising curves; nearly all actives have a fitted effect of over 50% in size
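Read-out: OD600 growth recovery of NS1-expressing budding yeast. Cells grown overnight at 30C in -URA glucose medium, washed, resuspended and diluted 1:100 in 2% galactose assay medium, pH 6.0. Same strain lacking NS1 served as positive control.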
Each line names hits and unclear results; the compound was inactive in the other large screens. The list is not random: actives were taken first. Their share in the collection is about 21%. Unless noted, calls follow the shape of the dose curve; as a rule, active = well fitted curve in the direction sought with a large enough effect; inconclusive = small, poorly fitted or top-dose-only effect, or another doubt; inactive = no such curve, though single readings can be large; an effect the other way counts as inactive or inconclusive.

Cc1cc(C(=O)NNC(=O)/C=C/c2ccco2)c(C)o1	Sm TGR block 2.8µM, Pf growth 48h inconclusive (no result: CHX counter, Shiga inhibitor, NS1 function inh)
C[C@@]12C=Cc3occc3[C@H]1CC[C@]13CC(=O)[C@@H](CC[C@H]12)C3	none (no result: Pf growth 96h, Sm TGR block, Pf growth 48h, NS1 function inh)
CC1(C)CC(=O)CC2(C1)NCC(c1ccccc1)c1c2[nH]c2ccccc12 (centres undefined)	Pf growth 96h 10µM, Pf growth 48h 5.9µM (no result: NS1 function inh)
O=C(CNC(=O)c1ccccc1F)OCn1nnc2ccccc2c1=O	Sm TGR block inconclusive (no result: CHX counter, Shiga inhibitor, NS1 function inh)
COc1cccc(-c2nnc(SCC(=O)N3CCCCC3)o2)c1	none (no result: CHX counter, Shiga inhibitor, Pf growth 96h, Pf growth 48h, NS1 function inh)
COc1cc(C)nc(N2CCCC(C(=O)NC3CCC(C)CC3)C2)n1 (centres undefined)	CHX counter 32, Pf growth 96h 2.9µM, NS1 function inh inconclusive
N#C/C(=C\c1ccc(Sc2nc3ccccc3[nH]2)o1)c1ccccc1	none (no result: Pf growth 48h)
Fc1ccc(-n2nnc(-c3ccccc3Cl)n2)cc1	Pf growth 96h inconclusive
C/C(=C\c1ccccc1)C(=O)NCCc1ccccc1	CHX counter 31, Shiga inhibitor 66 (no result: Sm TGR block)
COc1ccc(C(=O)O)cc1Nc1nc2ccc(C)cc2n2cnnc12	none (no result: CHX counter, Shiga inhibitor, Pf growth 96h, Pf growth 48h, NS1 function inh)
CN(C)c1ccc(C2Nc3cccc4cccc(c34)N2)cc1	Pf growth 96h 3.7µM, Sm TGR block 31.6µM (no result: Pf growth 48h)
Cc1ccc(-c2nc3ccccc3c(=O)o2)cc1	CHX counter 23 (no result: Shiga inhibitor)
CCCCCCCCCCCCCCCCCCO	none (no result: Sm TGR block, NS1 function inh)
Cc1ccc(/C=C2/C(=O)NC(=O)N(CCc3ccc(F)cc3)C2=O)o1	Sm TGR block inconclusive
CCN(CC(=O)NCCCn1ccnc1)S(=O)(=O)c1ccc(C)cc1	Pf growth 96h inconclusive
C/C(=N\NC(=O)c1cccc(O)c1)c1ccc(NC(=O)Cc2ccccc2)cc1	CHX counter 34, Shiga inhibitor 69
COc1ccc(OCc2n(CC(=O)OC3CC(C)CCC3C(C)C)c3ccccc3[n+]2C)cc1 (centres undefined)	Pf growth 96h inconclusive, Pf growth 48h 1.04µM
COc1ccccc1-c1cc(N)n[nH]1	NS1 function inh inconclusive (no result: Pf growth 48h)
N#Cc1ccc(Nc2nc(-c3ccc(O)cc3O)cs2)cc1C(F)(F)F	Pf growth 96h inconclusive, Pf growth 48h inconclusive (no result: CHX counter, Shiga inhibitor, NS1 function inh)
O=C(Cn1c(NCCCO)nc2ccccc21)c1ccc(Cl)cc1Cl	Pf growth 96h 9.28µM, Pf growth 48h 1.65µM
Cc1nc(N2CCN(C)CC2)c2sc(=S)n(-c3ccccc3)c2n1	none
Cc1cccc(-n2nnnc2SCn2nnc3ccccc3c2=O)c1	CHX counter 23, Pf growth 96h inconclusive, NS1 function inh inconclusive
CN(C)CCNc1ncnc2c1sc1nc(N3CCCC3)c3c(c12)CC(C)(C)OC3	none
c1ccc(-c2onc3cc4c(cc23)OCCO4)cc1	CHX counter 34.9, Shiga inhibitor active
N/C(Cc1ccc(Cl)c(Cl)c1)=N\OC(=O)c1ccc(Br)o1	Pf growth 96h 15µM, Pf growth 48h 15µM
Cc1nc(Cl)sc1C(=O)Nc1ccc(Cl)cc1	CHX counter 25, Shiga inhibitor 71
C=CCOC(=O)C1=C[C@H](c2ccc(C(F)(F)F)cc2)[C@@H](CCCO)[C@H](OCC)O1	Pf growth 96h 9.28µM, Pf growth 48h inconclusive
C=CCSc1nnc(-c2ccccc2N=Cc2c(C)[nH]n(-c3ccccc3)c2=O)c(=O)[nH]1	CHX counter 23 (no result: Pf growth 48h)
CCn1c(CCCNC(=O)c2ccco2)nc2ccccc21	NS1 function inh inconclusive
N#Cc1nc(COc2ccc(Br)cc2)oc1N1CCN(Cc2ccccc2)CC1	none
COCCn1c(SCC(=O)N2CCCc3ccccc32)nc2ccccc2c1=O	Pf growth 48h inconclusive
COC(=O)CNC(=S)NC(=O)c1ccc(C(C)(C)C)cc1	CHX counter 32.3, Shiga inhibitor 77.6, Pf growth 96h inconclusive (no result: Sm TGR block)
CCN1C(=O)[C@H]2[C@@H](c3ccc(-c4cccc(Cl)c4)c(OC)c3)N[C@@](C)(C(=O)OC)[C@H]2C1=O	Pf growth 96h 1.2µM, Sm TGR block inconclusive, Pf growth 48h 2.1µM (no result: CHX counter, Shiga inhibitor, NS1 function inh)
Cc1ccc2c(c1)c(=O)c1c3n2CCN(CC#N)C3CC1 (centres undefined)	none
Cc1cccc(NC(=O)CC(=O)Nc2cccc(C)c2)c1	none (no result: Pf growth 48h)
NCCSCc1ccccc1Cl	none (no result: CHX counter, Shiga inhibitor, Pf growth 96h, Sm TGR block, Pf growth 48h)
COc1nsnc1NS(=O)(=O)c1ccc(NC(=S)NC(=O)c2cccnc2)cc1	Pf growth 48h inconclusive (no result: Sm TGR block)
COc1ccc(S(=O)(=O)N2CC(=O)Nc3ccccc32)cc1F	Pf growth 96h inconclusive, Sm TGR block 11µM
CCOCc1nnc(NC(=O)c2ccc(OC)cc2)s1	CHX counter 22, Shiga inhibitor 48
Cc1cc(C)cc(NC(=O)Cn2c(SCc3cc(C)ccc3C)nc3ccncc32)c1	CHX counter 76, Shiga inhibitor 89
NC(=O)[C@@H]1CC2(CC(c3cccc(NC(=O)COc4ccc(Cl)cc4)c3)=NO2)CN1C(=O)c1ccccc1 (some centres undefined)	Pf growth 96h 13.1µM, Pf growth 48h 10.4µM
O=C(COC(=O)c1cccc([N+](=O)[O-])c1)Nc1ccc(Cl)cn1	none (no result: CHX counter, Shiga inhibitor, NS1 function inh)
O=[N+]([O-])c1cccc(-c2n[nH]c(=S)n2-c2ccc(Br)cc2)c1	Sm TGR block 0.79µM
CC(C)CNc1nc(NC(C)(C)C)nc(Oc2ccc(=O)n(-c3ccccc3)n2)n1	none (no result: CHX counter, Shiga inhibitor, Pf growth 96h, Pf growth 48h, NS1 function inh)
CCOc1ccc(S(=O)(=O)NCc2ccccn2)c(C)c1C	Pf growth 96h 10µM, Pf growth 48h inconclusive
CCOC(=O)N1CCN(Cc2nc3c(c(=O)[nH]c(=O)n3C)n2Cc2cc(C)ccc2C)CC1	Pf growth 48h 13µM
CC1=C(C(=O)Nc2cccc([N+](=O)[O-])c2)C2(CCC(C)CC2)OC1=O (centres undefined)	Pf growth 96h 0.37µM, Pf growth 48h inconclusive (no result: NS1 function inh)
O=C1N=c2ccccc2=C1c1sc(=S)n(NC(=O)c2cccc(O)c2)c1O	Pf growth 96h 1.9µM (no result: NS1 function inh)
CCc1cc(-c2n[nH]c(C)c2-c2nc3ccccc3s2)c(O)cc1OCC(=O)NN	Pf growth 48h 5.22µM (no result: NS1 function inh)
COc1ccc(Br)c(C(=O)Nn2c(C)nc3ccccc3c2=O)c1	none
CCOC(=O)CNS(=O)(=O)c1cc(-c2nnc(Nc3ccc4c(c3)OCO4)c3ccccc23)ccc1C	Pf growth 96h inconclusive, Pf growth 48h 2.3µM, NS1 function inh inconclusive
c1ccc(-c2nnnn2-c2ccccc2)cc1	none
COc1ccccc1C(=O)NC(=O)COC(=O)C1(C)CC1(Cl)Cl (centres undefined)	none (no result: CHX counter, Shiga inhibitor, NS1 function inh)
